tested on: RIPK2
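Note: kd values determined as follow-up on hits from a single-replicate KINOMEscan panel screen.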

| SMILES | Kd [µM] |
| --- | --- |
| Nc1nc(-c2ccccc2F)c(-c2ccnc3ccccc23)s1 [GW560459] | > 10 |
| COc1cc2nccc(Nc3cccc(Oc4ccccc4)c3)c2cc1OC.Cl [GW284543] | 0.44 |
| Nc1ncnc2c1ncn2-c1cccc(F)c1 [SKF-97560] | > 10 |
| COc1ccc(Nc2nccc(N3CCC(NS(=O)(=O)c4ccc(NC(C)=O)cc4)C3)n2)cc1 (stereo not shown) [GSK1379729] | > 10 |

tested on: T1, RSK4(Kin.Dom.2-C-terminal)
T1 construct: gene RPS6KA6

| SMILES | Kd [µM] |
| --- | --- |
| OCCCNc1nccc(-c2c(-c3cccc(C(F)(F)F)c3)nn3cc(C(F)(F)F)ccc23)n1 [GW630813] | 2.7 |
| Nc1nc(-c2ccccc2F)c(-c2ccnc3ccccc23)s1 [GW560459] | 0.028 |
| CCc1nc(-c2cccc(C)c2)c(-c2ccncc2)s1 | 0.12 |

Reference: paper PMC5540273 (PLoS ONE, 2017)
